Results from article PMC7862700, “An all-to-all approach to the identification of sequence-specific readers for epigenetic DNA modifications on cytosine”.

Key:
Experiment in all cases: DAPPL (digital affinity profiling via proximity ligation, sequencing); 10 mM Tris-HCl pH 7.5, 50 mM NaCl, 1 mM DTT, 4% glycerol, room temperature, 30 min; GST-TFs on glutathione beads, 16-mer random dsDNA library, 0.1% formaldehyde crosslink after washing; high values mean tight binding
FEV = target: T1, FEV (Homo sapiens, UniProt Q99581 1-238); conditions: protein: recombinant; tags: N-terminal GST; dsDNA, one strand shown
T1 sequence: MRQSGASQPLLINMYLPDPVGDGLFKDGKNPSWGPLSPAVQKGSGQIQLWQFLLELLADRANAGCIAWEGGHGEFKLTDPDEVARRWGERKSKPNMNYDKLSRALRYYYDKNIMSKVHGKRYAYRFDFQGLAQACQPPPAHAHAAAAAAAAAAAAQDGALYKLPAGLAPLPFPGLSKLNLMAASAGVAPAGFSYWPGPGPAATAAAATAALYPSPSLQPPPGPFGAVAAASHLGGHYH
Summary of the method: (§1)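 Binding signal is given per hexamer as its read frequency for a factor divided by its frequency in the tag-only sample. GST-fused human transcription factors were expressed in yeast, captured on glutathione beads, barcoded with DNA and pooled with that sample, then incubated with 200 nmole of a 16-mer random double-stranded DNA library in Tris/NaCl/DTT/glycerol buffer for 30 min at room temperature. The pools were then washed, crosslinked, proximity-ligated, amplified by PCR and sequenced on an Illumina NextSeq500.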

ETV5 = ETV5 (Homo sapiens, UniProt P41161 1-510); conditions: protein: recombinant; tags: N-terminal GST; dsDNA, one strand shown
Summary of the method: as §1

HSF1 = HSF1 (Homo sapiens, UniProt Q00613 1-529); conditions: protein: recombinant; tags: N-terminal GST; chain copies: 3; dsDNA, one strand shown
Summary of the method: as §1

SPIC = target: T2, SPIC (Homo sapiens, UniProt Q8N5J4 1-248); conditions: protein: recombinant; tags: N-terminal GST; dsDNA, one strand shown
T2 sequence: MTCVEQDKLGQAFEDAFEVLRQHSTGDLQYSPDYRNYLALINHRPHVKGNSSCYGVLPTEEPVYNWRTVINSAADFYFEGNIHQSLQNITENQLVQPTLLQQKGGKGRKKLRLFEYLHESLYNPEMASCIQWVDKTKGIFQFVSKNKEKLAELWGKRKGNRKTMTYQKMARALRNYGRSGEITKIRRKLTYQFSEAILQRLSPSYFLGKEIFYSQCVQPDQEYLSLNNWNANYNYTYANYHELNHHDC
Summary of the method: as §1

ELF4 = ELF4 (Homo sapiens, UniProt Q99607 1-663); conditions: protein: recombinant; tags: N-terminal GST; dsDNA, one strand shown
Summary of the method: as §1

ELK4 = target: T3, ELK4 (Homo sapiens, UniProt P28324-2 1-405); conditions: protein: recombinant; tags: N-terminal GST; dsDNA, one strand shown
T3 sequence: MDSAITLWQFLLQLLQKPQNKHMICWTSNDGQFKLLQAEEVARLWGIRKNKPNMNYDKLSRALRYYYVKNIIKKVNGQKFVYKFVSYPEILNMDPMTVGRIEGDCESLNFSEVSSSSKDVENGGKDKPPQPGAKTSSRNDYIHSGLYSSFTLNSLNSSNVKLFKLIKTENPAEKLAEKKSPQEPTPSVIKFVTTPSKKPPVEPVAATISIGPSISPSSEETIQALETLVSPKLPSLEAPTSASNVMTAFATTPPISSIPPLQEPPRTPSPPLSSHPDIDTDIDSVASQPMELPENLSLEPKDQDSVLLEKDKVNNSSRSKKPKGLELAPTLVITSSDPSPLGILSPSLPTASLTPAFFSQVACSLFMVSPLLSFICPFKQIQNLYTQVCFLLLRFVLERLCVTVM
Summary of the method: as §1

ETV2 = target: T4, ETV2 (Homo sapiens, UniProt O00321 1-342); conditions: protein: recombinant; tags: N-terminal GST; dsDNA, one strand shown
T4 sequence: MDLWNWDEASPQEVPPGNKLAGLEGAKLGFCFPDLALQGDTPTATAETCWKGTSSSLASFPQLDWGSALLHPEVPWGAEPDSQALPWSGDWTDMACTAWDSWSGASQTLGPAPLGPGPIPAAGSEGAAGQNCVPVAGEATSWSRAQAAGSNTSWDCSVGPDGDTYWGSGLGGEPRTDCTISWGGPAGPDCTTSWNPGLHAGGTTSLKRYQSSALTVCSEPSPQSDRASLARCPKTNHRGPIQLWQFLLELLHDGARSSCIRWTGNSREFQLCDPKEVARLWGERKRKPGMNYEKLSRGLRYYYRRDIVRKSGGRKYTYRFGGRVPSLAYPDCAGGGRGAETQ
Summary of the method: as §1

ELF3 = target: T5, ELF3 (Homo sapiens, UniProt P78545 1-371); conditions: protein: recombinant; tags: N-terminal GST; dsDNA, one strand shown
T5 sequence: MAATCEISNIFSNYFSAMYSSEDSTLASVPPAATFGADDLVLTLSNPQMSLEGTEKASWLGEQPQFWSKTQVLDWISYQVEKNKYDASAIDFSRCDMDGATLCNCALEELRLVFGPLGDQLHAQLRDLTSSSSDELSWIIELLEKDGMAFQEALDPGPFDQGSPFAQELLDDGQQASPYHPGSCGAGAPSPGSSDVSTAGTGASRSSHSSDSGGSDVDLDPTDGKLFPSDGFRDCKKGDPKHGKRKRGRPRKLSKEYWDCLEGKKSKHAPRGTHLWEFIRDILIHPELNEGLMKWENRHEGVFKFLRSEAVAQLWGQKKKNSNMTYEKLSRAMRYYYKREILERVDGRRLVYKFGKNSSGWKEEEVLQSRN
Summary of the method: as §1

CRX = CRX (Homo sapiens, UniProt O43186 1-299); conditions: protein: recombinant; tags: N-terminal GST; dsDNA, one strand shown
Summary of the method: as §1

ETV1 = ETV1 (Homo sapiens, UniProt P50549 1-477); conditions: protein: recombinant; tags: N-terminal GST; dsDNA, one strand shown
Summary of the method: as §1

ERF = target: T6, ERF (Homo sapiens, UniProt P50548 1-548); conditions: protein: recombinant; tags: N-terminal GST; dsDNA, one strand shown
T6 sequence: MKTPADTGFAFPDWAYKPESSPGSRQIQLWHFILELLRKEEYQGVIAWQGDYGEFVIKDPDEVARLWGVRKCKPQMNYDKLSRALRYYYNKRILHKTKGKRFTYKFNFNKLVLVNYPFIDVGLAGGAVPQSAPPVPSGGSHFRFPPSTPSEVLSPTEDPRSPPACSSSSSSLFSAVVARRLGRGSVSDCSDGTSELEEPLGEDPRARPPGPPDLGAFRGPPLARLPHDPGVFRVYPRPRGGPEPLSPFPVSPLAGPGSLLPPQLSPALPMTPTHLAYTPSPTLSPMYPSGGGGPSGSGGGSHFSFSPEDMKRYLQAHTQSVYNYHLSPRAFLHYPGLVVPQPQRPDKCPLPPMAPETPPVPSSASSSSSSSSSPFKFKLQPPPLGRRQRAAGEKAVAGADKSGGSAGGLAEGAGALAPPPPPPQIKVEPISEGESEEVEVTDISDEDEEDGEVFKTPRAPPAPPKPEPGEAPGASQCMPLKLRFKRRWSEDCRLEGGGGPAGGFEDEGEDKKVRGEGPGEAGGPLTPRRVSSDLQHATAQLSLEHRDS
Summary of the method: as §1

ETV3L = target: T7, ETV3L (Homo sapiens, UniProt Q6ZN32 1-361); conditions: protein: recombinant; tags: N-terminal GST; dsDNA, one strand shown
T7 sequence: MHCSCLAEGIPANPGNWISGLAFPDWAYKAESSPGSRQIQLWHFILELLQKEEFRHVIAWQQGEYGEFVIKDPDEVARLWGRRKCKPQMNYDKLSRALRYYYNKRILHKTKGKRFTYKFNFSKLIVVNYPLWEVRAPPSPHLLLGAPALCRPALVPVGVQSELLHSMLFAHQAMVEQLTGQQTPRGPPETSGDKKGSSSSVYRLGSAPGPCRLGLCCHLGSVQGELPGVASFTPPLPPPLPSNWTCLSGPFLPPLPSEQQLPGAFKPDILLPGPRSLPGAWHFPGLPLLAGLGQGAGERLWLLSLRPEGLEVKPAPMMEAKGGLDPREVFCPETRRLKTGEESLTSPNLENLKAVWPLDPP
Summary of the method: as §1

ETS2 = target: T8, ETS2 (Homo sapiens, UniProt P15036 1-469); conditions: protein: recombinant; tags: N-terminal GST; dsDNA, one strand shown
T8 sequence: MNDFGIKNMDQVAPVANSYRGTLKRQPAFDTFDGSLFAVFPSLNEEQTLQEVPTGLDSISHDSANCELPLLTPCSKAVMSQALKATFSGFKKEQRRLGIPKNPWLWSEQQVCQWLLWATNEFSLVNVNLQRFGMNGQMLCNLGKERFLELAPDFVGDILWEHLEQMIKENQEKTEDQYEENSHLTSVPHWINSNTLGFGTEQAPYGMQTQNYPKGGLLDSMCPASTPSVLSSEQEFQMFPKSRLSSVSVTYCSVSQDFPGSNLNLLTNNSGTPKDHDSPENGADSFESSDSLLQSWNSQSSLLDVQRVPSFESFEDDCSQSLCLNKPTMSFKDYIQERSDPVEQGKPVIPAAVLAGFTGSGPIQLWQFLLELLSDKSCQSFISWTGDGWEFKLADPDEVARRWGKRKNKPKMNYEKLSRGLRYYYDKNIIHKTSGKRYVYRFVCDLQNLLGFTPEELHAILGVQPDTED
Summary of the method: as §1

SPDEF = target: T9, SPDEF (Homo sapiens, UniProt O95238 1-335); conditions: protein: recombinant; tags: N-terminal GST; dsDNA, one strand shown
T9 sequence: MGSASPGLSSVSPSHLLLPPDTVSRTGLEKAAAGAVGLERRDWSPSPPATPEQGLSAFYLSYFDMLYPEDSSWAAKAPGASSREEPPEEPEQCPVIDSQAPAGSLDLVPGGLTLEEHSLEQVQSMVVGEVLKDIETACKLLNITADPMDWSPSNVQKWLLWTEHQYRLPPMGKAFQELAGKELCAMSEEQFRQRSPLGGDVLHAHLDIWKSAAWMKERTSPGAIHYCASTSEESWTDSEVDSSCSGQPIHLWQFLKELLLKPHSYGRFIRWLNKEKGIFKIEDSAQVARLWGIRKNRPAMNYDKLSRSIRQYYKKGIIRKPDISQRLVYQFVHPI
Summary of the method: as §1

ETV7 = target: T10, ETV7 (Homo sapiens, UniProt Q9Y603 1-341); conditions: protein: recombinant; tags: N-terminal GST; dsDNA, one strand shown
T10 sequence: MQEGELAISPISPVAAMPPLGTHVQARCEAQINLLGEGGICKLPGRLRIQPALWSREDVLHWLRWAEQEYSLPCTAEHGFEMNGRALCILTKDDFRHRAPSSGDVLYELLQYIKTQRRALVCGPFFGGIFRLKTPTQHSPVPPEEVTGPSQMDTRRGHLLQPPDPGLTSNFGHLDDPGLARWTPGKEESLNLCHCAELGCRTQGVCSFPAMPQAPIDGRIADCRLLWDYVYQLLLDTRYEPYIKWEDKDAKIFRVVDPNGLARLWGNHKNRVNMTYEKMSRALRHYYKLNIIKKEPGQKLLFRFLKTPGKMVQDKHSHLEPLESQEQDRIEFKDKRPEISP
Summary of the method: as §1

ELF5 = target: T11, ELF5 (Homo sapiens, UniProt Q9UKW6-2 1-255); conditions: protein: recombinant; tags: N-terminal GST; dsDNA, one strand shown
T11 sequence: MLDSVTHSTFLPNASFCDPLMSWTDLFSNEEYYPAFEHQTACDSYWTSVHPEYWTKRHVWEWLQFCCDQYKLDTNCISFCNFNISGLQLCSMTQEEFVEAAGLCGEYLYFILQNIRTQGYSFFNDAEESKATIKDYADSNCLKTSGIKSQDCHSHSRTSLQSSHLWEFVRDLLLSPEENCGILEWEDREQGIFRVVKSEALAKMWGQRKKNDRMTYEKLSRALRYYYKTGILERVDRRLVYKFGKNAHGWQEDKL
Summary of the method: as §1

ETV3 = target: T12, ETV3 (Homo sapiens, UniProt P41162-2 1-143); conditions: protein: recombinant; tags: N-terminal GST; dsDNA, one strand shown
T12 sequence: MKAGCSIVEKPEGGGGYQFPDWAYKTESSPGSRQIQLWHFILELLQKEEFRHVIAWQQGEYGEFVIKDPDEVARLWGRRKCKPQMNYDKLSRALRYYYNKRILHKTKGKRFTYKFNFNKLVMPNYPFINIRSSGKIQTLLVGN
Summary of the method: as §1

ETV6 = ETV6 (Homo sapiens, UniProt P41212 1-452); conditions: protein: recombinant; tags: N-terminal GST; dsDNA, one strand shown
Summary of the method: as §1

ELF4, sequence (Q99607 whole entry): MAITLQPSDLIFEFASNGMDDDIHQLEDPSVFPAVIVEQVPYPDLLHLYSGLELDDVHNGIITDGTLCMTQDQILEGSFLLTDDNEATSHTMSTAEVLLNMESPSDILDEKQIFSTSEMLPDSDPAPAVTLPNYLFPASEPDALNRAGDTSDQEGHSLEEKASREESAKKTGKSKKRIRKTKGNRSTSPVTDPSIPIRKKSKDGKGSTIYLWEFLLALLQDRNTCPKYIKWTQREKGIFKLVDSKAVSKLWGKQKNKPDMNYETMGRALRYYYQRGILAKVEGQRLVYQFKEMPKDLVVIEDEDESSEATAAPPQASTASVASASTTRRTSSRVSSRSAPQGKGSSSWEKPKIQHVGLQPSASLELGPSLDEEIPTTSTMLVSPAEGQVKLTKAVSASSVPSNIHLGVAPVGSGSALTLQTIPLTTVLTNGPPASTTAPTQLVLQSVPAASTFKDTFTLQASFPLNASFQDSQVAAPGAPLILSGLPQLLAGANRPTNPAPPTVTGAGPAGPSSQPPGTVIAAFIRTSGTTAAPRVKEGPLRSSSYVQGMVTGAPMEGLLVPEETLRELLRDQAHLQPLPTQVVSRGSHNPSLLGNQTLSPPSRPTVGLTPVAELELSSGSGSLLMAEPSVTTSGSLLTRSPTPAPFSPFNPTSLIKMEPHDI
ETV6, sequence (P41212 whole entry): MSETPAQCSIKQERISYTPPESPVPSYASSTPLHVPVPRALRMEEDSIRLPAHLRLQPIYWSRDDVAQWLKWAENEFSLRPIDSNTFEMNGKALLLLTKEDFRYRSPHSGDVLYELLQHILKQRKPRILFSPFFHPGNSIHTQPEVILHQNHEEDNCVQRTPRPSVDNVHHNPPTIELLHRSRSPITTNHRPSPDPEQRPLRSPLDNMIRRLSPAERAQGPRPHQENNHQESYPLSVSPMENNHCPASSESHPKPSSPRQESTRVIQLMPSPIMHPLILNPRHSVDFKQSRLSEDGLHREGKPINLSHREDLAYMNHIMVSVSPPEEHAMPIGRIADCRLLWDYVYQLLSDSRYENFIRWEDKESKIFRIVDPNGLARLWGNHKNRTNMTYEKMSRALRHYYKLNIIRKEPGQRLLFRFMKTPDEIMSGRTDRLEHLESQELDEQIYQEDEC
CRX, sequence (O43186 whole entry): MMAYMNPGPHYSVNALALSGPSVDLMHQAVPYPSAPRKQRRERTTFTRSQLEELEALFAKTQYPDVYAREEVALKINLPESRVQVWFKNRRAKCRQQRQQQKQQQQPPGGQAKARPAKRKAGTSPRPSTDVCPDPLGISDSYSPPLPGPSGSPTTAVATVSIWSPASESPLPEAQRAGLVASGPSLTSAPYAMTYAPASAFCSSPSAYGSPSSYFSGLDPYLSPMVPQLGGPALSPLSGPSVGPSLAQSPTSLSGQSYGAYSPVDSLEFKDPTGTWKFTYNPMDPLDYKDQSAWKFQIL
ETV1, sequence (P50549 whole entry): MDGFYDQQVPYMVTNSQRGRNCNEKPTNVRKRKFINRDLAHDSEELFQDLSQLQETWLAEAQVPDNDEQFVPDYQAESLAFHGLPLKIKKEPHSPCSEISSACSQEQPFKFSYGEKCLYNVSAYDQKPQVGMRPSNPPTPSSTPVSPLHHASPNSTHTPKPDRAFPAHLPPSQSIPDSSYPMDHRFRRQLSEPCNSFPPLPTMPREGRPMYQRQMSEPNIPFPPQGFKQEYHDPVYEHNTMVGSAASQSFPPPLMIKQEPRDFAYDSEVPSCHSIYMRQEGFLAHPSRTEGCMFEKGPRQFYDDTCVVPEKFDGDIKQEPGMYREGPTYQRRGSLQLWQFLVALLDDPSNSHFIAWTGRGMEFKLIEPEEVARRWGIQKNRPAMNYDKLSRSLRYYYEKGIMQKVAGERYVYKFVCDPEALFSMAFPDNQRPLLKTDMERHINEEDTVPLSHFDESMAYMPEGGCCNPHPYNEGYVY
HSF1, sequence (Q00613 whole entry): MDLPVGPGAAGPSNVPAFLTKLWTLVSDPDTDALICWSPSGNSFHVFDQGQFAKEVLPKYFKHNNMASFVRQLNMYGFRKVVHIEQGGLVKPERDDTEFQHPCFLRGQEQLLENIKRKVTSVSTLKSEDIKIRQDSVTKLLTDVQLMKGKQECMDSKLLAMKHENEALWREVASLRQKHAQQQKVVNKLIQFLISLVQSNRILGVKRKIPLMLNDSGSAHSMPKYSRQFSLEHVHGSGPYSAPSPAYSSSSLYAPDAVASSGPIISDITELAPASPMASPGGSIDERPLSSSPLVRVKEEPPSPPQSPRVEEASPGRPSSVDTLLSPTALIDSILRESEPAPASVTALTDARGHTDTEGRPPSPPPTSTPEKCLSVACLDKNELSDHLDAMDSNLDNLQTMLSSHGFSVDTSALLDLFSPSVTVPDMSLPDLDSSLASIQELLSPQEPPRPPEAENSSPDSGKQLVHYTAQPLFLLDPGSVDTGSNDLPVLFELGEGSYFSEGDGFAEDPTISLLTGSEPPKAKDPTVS
ETV5, sequence (P41161 whole entry): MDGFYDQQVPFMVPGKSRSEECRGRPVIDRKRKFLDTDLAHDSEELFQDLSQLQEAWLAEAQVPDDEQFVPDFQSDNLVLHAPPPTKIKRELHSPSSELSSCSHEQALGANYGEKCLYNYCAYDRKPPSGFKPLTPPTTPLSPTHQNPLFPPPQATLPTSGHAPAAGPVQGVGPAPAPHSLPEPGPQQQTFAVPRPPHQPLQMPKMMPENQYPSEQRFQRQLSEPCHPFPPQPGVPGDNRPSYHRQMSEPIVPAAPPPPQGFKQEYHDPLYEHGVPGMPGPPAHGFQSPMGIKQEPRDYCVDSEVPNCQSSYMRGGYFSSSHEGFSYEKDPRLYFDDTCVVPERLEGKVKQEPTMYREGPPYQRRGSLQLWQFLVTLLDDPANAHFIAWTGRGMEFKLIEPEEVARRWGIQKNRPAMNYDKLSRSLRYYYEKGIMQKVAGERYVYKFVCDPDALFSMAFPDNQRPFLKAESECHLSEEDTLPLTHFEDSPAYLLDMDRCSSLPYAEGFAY

## AATTTT
FEV
  binding signal: 1.22 fold enrichment (6-mer frequency, TF over GST control)
ETV5
  binding signal: 1.29 fold enrichment (6-mer frequency, TF over GST control)
HSF1
  binding signal: 1.51 fold enrichment (6-mer frequency, TF over GST control)
SPIC
  binding signal: 1.17 fold enrichment (6-mer frequency, TF over GST control)
ELF4
  binding signal: 1.32 fold enrichment (6-mer frequency, TF over GST control)
ELK4
  binding signal: 1.3 fold enrichment (6-mer frequency, TF over GST control)
ETV2
  binding signal: 1.46 fold enrichment (6-mer frequency, TF over GST control)
ELF3
  binding signal: 1.41 fold enrichment (6-mer frequency, TF over GST control)
CRX
  binding signal: 1.29 fold enrichment (6-mer frequency, TF over GST control)
ETV1
  binding signal: 1.23 fold enrichment (6-mer frequency, TF over GST control)
ERF
  binding signal: 1.36 fold enrichment (6-mer frequency, TF over GST control)
ETV3L
  binding signal: 1.3 fold enrichment (6-mer frequency, TF over GST control)
ETS2
  binding signal: 1.23 fold enrichment (6-mer frequency, TF over GST control)
SPDEF
  binding signal: 1.22 fold enrichment (6-mer frequency, TF over GST control)
ETV7
  binding signal: 1.14 fold enrichment (6-mer frequency, TF over GST control)
ELF5
  binding signal: 1.23 fold enrichment (6-mer frequency, TF over GST control)
ETV3
  binding signal: 1.2 fold enrichment (6-mer frequency, TF over GST control)
ETV6
  binding signal: 1.13 fold enrichment (6-mer frequency, TF over GST control)
